Experimental data reported in PubChem BioAssay AID651597 (National Center for Advancing Translational Sciences (NCATS), 2012).
Screen size: about 1,100 compounds; about 390 (35%) were called active. About 30% were inconclusive and are not listed. The list shows a part of the results. A number with no mark means an inactive call. Calls come from the whole dose curve; as a rule, active = well fitted inhibition curve with a large enough effect; inconclusive = small, poorly fitted or top-dose-only effect; inactive = flat fitted curve, though single readings scatter.

biological target: Luciferin 4-monooxygenase (Photinus pyralis) (UniProt P08659); test: qHTS of Nrf2 Activators: Hit Validation in Secondary FLuc Assay; details: firefly luciferase inhibition counter-screen, luminescence; series mostly up to 57.5 µM; activity, negative = inhibition: at the top concentration; note: nearly all actives have a fitted effect of over 65% in size
Method in brief: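 Purified firefly luciferase is tested for inhibition by compounds in the presence of its substrates, ATP and D-luciferin, each at Km. Inhibition marks likely false positives arising from reporter-enzyme stabilization.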
% is set by controls: 0 for no effect and ±100 for the full control effect; potency is the fitted concentration of half-maximal effect.

SMILES	activity, negative = inhibition [%]	Potency
CCc1cc2c(NCc3ccco3)ncnc2s1	-4.96	
Cc1cc(NCc2ccco2)n2c(nc3ccccc32)c1C#N	-6.56	
Cc1noc(C)c1-c1ccc2ncnc(NCC3CCCCN3C)c2c1 (stereo not drawn)	8.17	
CCn1c(=NC(=O)c2ccco2)sc2cccc(F)c21		6.01 µM (active)
Cc1csc(NC(=O)c2cc(-c3ccco3)nc3ccccc23)n1		5.36 µM (active)
Cc1nnc2n1N=CC=C(c1ccccc1)S2	-5.49	
O=C(Nc1ccccn1)c1csc2c1CCCC2		3.01 µM (active)
COc1cc2c(cc1OC)/C(=C/c1ccc(Cl)cc1)C(=O)OC2	-15.1	
c1ccc(-c2cc3c(ccc4nonc43)nn2)cc1	-18.2	
S=c1[nH]nc(-c2ccc(Cl)cc2)n1/N=C/C=C/c1ccco1		10.7 µM (active)
Fc1ccc2cc(-c3ccsc3)ncc2c1		1.69 µM (active)
Brc1ccccc1C1N=C(c2ccccc2)NO1 (stereo not drawn)		1.35 µM (active)
COc1ccc(Cl)cc1NC(=O)c1cc(-c2ccco2)on1	-4.62	
O=[N+]([O-])c1ccc(Cl)c(/C=N/n2c(-c3ccncc3)n[nH]c2=S)c1		1.9 µM (active)
CCOc1ncccc1-c1nc(-c2cccs2)no1		15.1 µM (active)
Oc1ccccc1C=NN=C1c2ccccc2-c2ccccc21		4.26 µM (active)
Cc1ccsc1/C=N/N=C1\C(=O)Nc2ccccc21		3.38 µM (active)
Cc1ccc(Cc2c(-c3ccco3)nc3c(C)cc(Br)cn23)cc1		5.36 µM (active)
CNc1ccc(Br)cc(C(=O)/C=C/c2cccc(OC)c2)c1=O		8.49 µM (active)
O=C1CC(C(=O)Nc2ccc(Br)cc2)S/C(=N\N=C\c2ccco2)N1 (stereo not drawn)	-7.55	
O=C(Nc1ncc2c(n1)-c1ccccc1CC2)c1cccs1		10.7 µM (active)
O=C(O)c1ccc2c(=O)n3c(nc2c1)/C(=C/c1cccc(Cl)c1Cl)CC3	-29.6	

SMILES	activity, negative = inhibition [%]	Potency
CC(C)Nc1ccc(-c2nc(-c3ccco3)no2)cc1[N+](=O)[O-]		0.213 µM (active)
COC(=O)c1c(NC(=O)c2ccccc2)sc(C(N)=O)c1C	-0.933	
N/C(=N\OC(=O)/C=C/c1ccccc1)c1cccnc1		5.36 µM (active)
O=C(CSc1nccc(-c2cccs2)n1)Nc1cccc(Cl)c1Cl	-6.99	
Cn1cc([N+](=O)[O-])c(C(=O)Nc2ccc(-c3nc4ccccc4o3)cc2)n1		8.49 µM (active)
CCOC(=O)c1c(NC(=O)/C=C/c2ccc(C)o2)sc(C)c1C		13.5 µM (active)
COc1ccc(N2CCCC2)c(NC(=O)c2ccc([N+](=O)[O-])o2)c1	-4.51	
Oc1ccc(Cl)cc1/C=C/c1ccc2cccc(O)c2n1		9.53 µM (active)
Cc1ccc(S(=O)(=O)c2nc(S(C)(=O)=O)sc2N2CCN(C)CC2)cc1	-2.83	
CC(=O)c1nn(-c2ccccc2)cc1C(=O)c1cccc(Br)c1	-11	
CCCn1nc([N+](=O)[O-])c(C(C#N)c2nc3ccccc3s2)c(Cl)c1=O (stereo not drawn)		12 µM (active)
Cc1csc(NC(=O)Nc2ccccc2[N+](=O)[O-])n1		2.69 µM (active)
CCOc1ccccc1NS(=O)(=O)c1c(C(=O)OC)sc2cccc(F)c12	2.09	
O=c1cc(-c2ccccc2)oc2ccc(Cl)cc12		0.849 µM (active)
C/C(=N\Nc1ccccn1)c1cccs1		2.39 µM (active)
Brc1ccc2nc(-c3ccco3)c(Cc3ccsc3)n2c1		5.36 µM (active)
Nc1ccc(S(=O)(=O)Nc2nccc(/C=C/c3cccc(Br)c3)n2)cc1	-23.3	
COc1ccc(Cl)cc1NC(=O)c1ccco1	0.501	
O=C1C=C(Nc2cccc(Cl)c2)CC(c2ccco2)C1 (stereo not drawn)	1.07	
c1ccc(Cn2ncc3c(NCc4ccco4)ncnc32)cc1	3.05	
C[C@H]1CCC[C@]2(C)C[C@H]3OC(=O)C(CN4CCCCCC4)[C@H]3C=C12 (stereo partly drawn)	1.07	
Cc1c(=O)n(OCc2ccc(Cl)cc2)c2ccccc2[n+]1[O-]	1.48	

SMILES	activity, negative = inhibition [%]	Potency
COc1cccc(NC(=O)c2cc(Cl)nnc2Cl)c1	-19.3	
CC(=O)COc1ccc2c(c1C)O/C(=C\c1ccco1)C2=O		0.601 µM (active)
O=C1C(=Cc2ccco2)CCCC1=Cc1ccco1		2.69 µM (active)
CCCc1nc([N+](=O)[O-])c(S(=O)(=O)c2ccccc2)n1CC(C)C	-3.37	
O=C(Nc1nc(=O)c2ccccc2s1)c1ccccc1		1.07 µM (active)
CC(=O)Nc1ccc(S(=O)(=O)c2ccnc3cc(Cl)ccc23)cc1	-10.5	
[O-][n+]1onc2c3cc(-c4ccccc4)nnc3ccc21	-23.4	
O=C1Nc2cccnc2N(C(=O)CCl)c2ccccc21	-2.21	
COc1ccc(Cl)cc1NC(=O)CCS(=O)(=O)c1cccc2nonc12	-0.0594	
Cc1cccc(N=C/C(C(=O)C(F)(F)F)=C(\O)c2ccco2)c1		10.7 µM (active)
Cn1c(/C=C/c2cccc(Br)c2)nc2ccccc2c1=O		10.7 µM (active)
CCOc1ccc(Br)cc1-c1noc(-c2cccs2)n1	-20.8	
Cc1cccc(NC(=S)NC(=O)c2cccs2)n1		12 µM (active)
CN(N=Cc1ccccc1O)c1ccc2ccccc2n1		0.849 µM (active)
COc1ccc(N(CCCN2C(=O)c3cccc4cccc(c34)C2=O)C(=O)c2ccncc2)cc1	-1.09	
O=C(Nc1cccn2ncnc12)c1cccc(C(F)(F)F)c1	-23.6	
COc1ccc(Cl)cc1NC(=O)c1cc(C)no1	5.19	
CCOC(=O)c1ccsc1NC(=O)CCS(=O)(=O)c1ccccc1	2.57	
CCn1c(=O)c([N+](=O)[O-])c(NCc2ccco2)c2ccccc21	5.01	
N#C/C(=C\c1ccccc1)c1ccccn1		9.53 µM (active)
CC(C)N1C/C(=C/c2cccnc2)C(=O)/C(=C/c2cccnc2)C1	-1.87	
c1ccc(-c2nc3c4ccccc4ccn3c2Cc2ccsc2)cc1		1.51 µM (active)

SMILES	activity, negative = inhibition [%]	Potency
FC(F)(F)c1nnc2c(Sc3ccccn3)nc3ccccc3n12	-5.64	
Cc1sc2ncnc(Sc3nnnn3-c3ccccc3)c2c1C	-19.4	
COC(=O)c1ccc2nc(-c3ccco3)c(Cc3cccc(Cl)c3)n2c1		12 µM (active)
c1ccc2c(-c3nc4ncccc4o3)cccc2c1		13.5 µM (active)
O=C(NNC(=O)c1sccc1-n1cccc1)c1cccc(Cl)c1	-17.1	
O=C(Nc1cccnc1)C1(F)C(F)(F)C(F)(F)C(F)(F)C(F)(F)C1(F)F	-3.88	
COc1ccccc1C(=O)COC(=O)c1cccs1		2.69 µM (active)
Cc1cccc(CC2S/C(=N/N=C/c3ccco3)NC2=O)c1 (stereo not drawn)	-7.31	
N/C(=N\OC(=O)c1ccco1)c1cccc(Br)c1		2.39 µM (active)
COC(=O)c1sccc1NC(=O)c1c(C)noc1C	3.32	
O=C(/C=C/c1ccco1)Nc1ccc2nn(-c3ccccc3)nc2c1		9.53 µM (active)
C=C1C2=C(C(=O)N1OC)[C@@H](O)[C@@](C)(O)[C@@H](CCCCC)O2	1.91	
CCOC(=O)CCn1c(=O)c2cccn2c2cccnc21	-1.77	
O=C1C=C(C#Cc2ccccc2)C[C@@H](c2ccc(F)cc2)C1	-5.22	
COc1ccc(N=Nc2ccc(O)c3ncccc23)cc1		9.53 µM (active)
CSc1nsc(SC)c1C(=O)Nc1ccc(Cl)cc1	-1.94	
CC(C)OC(=O)c1cn(-c2ccccc2)nc1-c1ccco1		6.75 µM (active)
N#Cc1ccccc1N/C=C/C(=O)c1ccc(Cl)cc1		0.12 µM (active)
O=C(NC(=S)Nc1ccc(Cl)cn1)c1cccs1		0.151 µM (active)
N#Cc1c(-c2ccco2)cc(-c2ccc(F)cc2)nc1N		5.36 µM (active)
COC1=C(C)C(O)=C(C(=O)/C=C/c2ccccc2)C(=O)C1(C)C	-7.39	
O=C(C=Cc1ccco1)c1ccc2ccccc2c1		0.239 µM (active)

SMILES	activity, negative = inhibition [%]	Potency
O=C1/C(=C\c2ccco2)NC(=S)N1c1ccccc1		8.49 µM (active)
CC1=NC(=O)C(N=Nc2cccc(O)c2)N1c1ccccc1 (stereo not drawn)		3.79 µM (active)
O=[N+]([O-])c1ccccc1C=CC=NN=Cc1ccccc1O		0.953 µM (active)
Clc1ccc(C=Cc2ccccn2)cc1		0.379 µM (active)
CCCS(=O)(=O)c1nc(S(=O)(=O)c2ccc(C)cc2)c(N2CC(C)OC(C)C2)s1 (stereo not drawn)	-1.58	
Cc1c(=O)n(OCc2ccccc2)c2ccccc2[n+]1[O-]	-2.37	
O=C1/C(=C/c2ccccc2)CCc2ccc(Cl)nc21		10.7 µM (active)
N/C(=N\OC(=O)c1ccccc1Cl)c1ccncc1		4.78 µM (active)
Cc1c(C(=O)NCc2ccco2)oc2c(Cl)cccc12	-3.49	
Cn1c(=O)n(CCc2ccccc2)c(=O)c2c1nc1n2CCN1Cc1ccco1	-19.5	
COc1cc(OC)c(OC)cc1/C=C1/Cc2ccccc2C1=O	3.06	
COc1ccc(OC)c(/C=C(\C#N)c2nc(-c3ccc(F)cc3)cs2)c1	-25.1	
COc1ccc2c(c1)Cc1c-2cc(Br)c(N)c1Br	-19.8	
Oc1ccccc1C=NN=Cc1c(O)ccc2ccccc12		3.01 µM (active)
Oc1ccc(Cl)cc1-c1cc(-c2ccco2)[nH]n1		13.5 µM (active)
Cc1ccc(S(=O)(=O)CCSC(=N)N)cc1	4.13	
O=C(Nc1ccccc1C(=O)N/N=C/c1ccco1)c1ccccc1		7.57 µM (active)
c1ccc(-c2cnc(-c3ccccc3)nn2)cc1		0.301 µM (active)
COc1cc(OC)cc(-c2nc3ccccc3s2)c1		3.79 µM (active)
COc1ccc(C(C)=O)cc1OCc1ccccc1	2.24	
